According to PubChem BioAssay AID1159580 (chemical genetic matrix, 2015):
Values joined by “and” are separate entries in the source; they are usually repeats but may differ in a detail not shown here. Identical values can stand only once. The whole screen tested about 5,500 compounds, of which about 2,000 (36%) were called active. Not shown: some 18% with an inconclusive outcome. Rule as the data show it: active = normalized growth mostly below about 0.91 (no sharp cut-off); inconclusive = no clear call, values can overlap the other calls; inactive = mostly above about 0.92. This is one part of the list.

Assay: chemical genetic growth profiling, strain panel (AID 1159580);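 also: tested at 20 µM; growth read once vehicle control cultures reached saturation at 30 °C; 1 = growth at the plate median or of vehicle wells; lower values mean less growth of the strain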
Details: growth OD

Measured: normalized growth

CN(C)CCC(c1ccccc1)c1ccccn1 (centres undefined)
inactive: S. cerevisiae deletion strains, locus YJR066W, strain TOR1, hits give low values 0.93 | S. cerevisiae deletion strains, locus YJR075W, strain HOC1, hits give low values 1.01 and 0.951 | S. cerevisiae deletion strains, locus YKL009W, strain mrt4, hits give low values 1.03 | S. cerevisiae deletion strains, locus YKL068W, hits give low values 1 | S. cerevisiae deletion strains, locus YKL085W, strain MDH1 (second series), hits give low values 1.01 | S. cerevisiae deletion strains, locus YKL085W, strain MDH1, hits give low values 1.01 | S. cerevisiae deletion strains, locus YKL160W, strain elf1, hits give low values 1.01 | S. cerevisiae deletion strains, locus YKL190W, strain CNB1, hits give low values 1.01 | S. cerevisiae deletion strains, locus YKR001C, strain vps1, hits give low values 1 | S. cerevisiae deletion strains, locus YKR026C, strain gcn3, hits give low values 1.03 | S. cerevisiae deletion strains, locus YKR091W, strain srl3, hits give low values 1 | S. cerevisiae deletion strains, locus YLL001W, strain dnm1, hits give low values 1.02 | S. cerevisiae deletion strains, locus YLL026W, hits give low values 1.02 | S. cerevisiae deletion strains, locus YLL041C, strain sdh2, hits give low values 1.02 | S. cerevisiae deletion strains, locus YLR027C, strain aat2, hits give low values 1.01 | S. cerevisiae deletion strains, locus YLR039C, strain RIC1, hits give low values 1.05 | S. cerevisiae deletion strains, locus YLR058C, strain SHM2, hits give low values 1 | S. cerevisiae deletion strains, locus YLR102C, strain apc9, hits give low values 1 | S. cerevisiae deletion strains, locus YLR113W, strain HOG1, hits give low values 0.981 | S. cerevisiae deletion strains, locus YLR221C, strain rsa3, hits give low values 1.01 | S. cerevisiae deletion strains, locus YLR258W, strain gsy2, hits give low values 1.01 | S. cerevisiae deletion strains, locus YLR262C, strain YPT6 (second series), hits give low values 1.03 | S. cerevisiae deletion strains, locus YLR262C, strain YPT6, hits give low values 1.01 | S. cerevisiae deletion strains, locus YLR268W, strain sec22, hits give low values 1.04 | S. cerevisiae deletion strains, locus YLR320W, strain mms22, hits give low values 1.01 | S. cerevisiae deletion strains, locus YLR330W, strain CHS5, hits give low values 1.01 | S. cerevisiae deletion strains, locus YLR342W, strain FKS1 (second series), hits give low values 1.03 | S. cerevisiae deletion strains, locus YLR342W, strain FKS1, hits give low values 1.01 | S. cerevisiae deletion strains, locus YLR357W, strain rsc2, hits give low values 1.02 | S. cerevisiae deletion strains, locus YLR370C, strain arc18, hits give low values 1.02 | S. cerevisiae deletion strains, locus YLR371W, strain rom2, hits give low values 1.01 | S. cerevisiae deletion strains, locus YLR384C, strain iki3, hits give low values 1.01 | S. cerevisiae deletion strains, locus YLR418C, strain cdc73, hits give low values 0.995 | S. cerevisiae deletion strains, locus YML016C, strain PPZ1, hits give low values 1 | S. cerevisiae deletion strains, locus YML032C, strain rad52, hits give low values 1.01 | S. cerevisiae deletion strains, locus YML120C, strain ndi1, hits give low values 1.01 | S. cerevisiae deletion strains, locus YML124C, strain tub3, hits give low values 1 | S. cerevisiae deletion strains, locus YMR058W, strain fet3, hits give low values 1.02 | S. cerevisiae deletion strains, locus YMR078C, strain ctf18, hits give low values 1.01 | S. cerevisiae deletion strains, locus YMR125W, strain sto1, hits give low values 1.01 | S. cerevisiae deletion strains, locus YMR129W, hits give low values 1.01 | S. cerevisiae deletion strains, locus YMR205C, strain PFK2, hits give low values 1.01 | S. cerevisiae deletion strains, locus YMR223W, strain ubp8, hits give low values 0.983 | S. cerevisiae deletion strains, locus YMR231W, strain pep5, hits give low values 1.02 | S. cerevisiae deletion strains, locus YMR263W, strain SAP30, hits give low values 1 and 0.998 | S. cerevisiae deletion strains, locus YMR307W, strain GAS1, hits give low values 1.03 and 0.977 | S. cerevisiae deletion strains, locus YNL067W, strain RPL9B, hits give low values 0.996 | S. cerevisiae deletion strains, locus YNL071W, strain lat1, hits give low values 1.01 | S. cerevisiae deletion strains, locus YNL128W, strain TEP1, hits give low values 1.02 | S. cerevisiae deletion strains, locus YNL175C, strain NOP13, hits give low values 1.01 | S. cerevisiae deletion strains, locus YNL183C, strain NPR1, hits give low values 0.939 | S. cerevisiae deletion strains, locus YNL197C, strain WHI3, hits give low values 1.01 | S. cerevisiae deletion strains, locus YNL209W, strain ssb2, hits give low values 1.02 | S. cerevisiae deletion strains, locus YNL224C, strain SQS1, hits give low values 1 | S. cerevisiae deletion strains, locus YNL233W, strain BNI4, hits give low values 1 | S. cerevisiae deletion strains, locus YNL248C, strain rpa49, hits give low values 1 | S. cerevisiae deletion strains, locus YNL250W, strain rad50, hits give low values 0.997 | S. cerevisiae deletion strains, locus YNL271C, strain bni1, hits give low values 0.993 | S. cerevisiae deletion strains, locus YNL298W, strain CLA4, hits give low values 1.01 | S. cerevisiae deletion strains, locus YNL307C, strain MCK1, hits give low values 1.01 | S. cerevisiae deletion strains, locus YNL322C, strain KRE1 (second series), hits give low values 1.01 | S. cerevisiae deletion strains, locus YNR049C, strain mso1, hits give low values 1.02 | S. cerevisiae deletion strains, locus YNR052C, strain pop2, hits give low values 1.01 | S. cerevisiae deletion strains, locus YOL006C, strain TOP1, hits give low values 0.993 | S. cerevisiae deletion strains, locus YOL012C, strain htz1 2.13 | S. cerevisiae deletion strains, locus YOL147C, strain pex11, hits give low values 1 | S. cerevisiae deletion strains, locus YOR001W, strain rrp6, hits give low values 0.988 | S. cerevisiae deletion strains, locus YOR061W, strain CKA2, hits give low values 1 | S. cerevisiae deletion strains, locus YOR069W, strain VPS5, hits give low values 1.01 | S. cerevisiae deletion strains, locus YOR070C, strain gyp1, hits give low values 1.01 | S. cerevisiae deletion strains, locus YOR080W, strain dia2, hits give low values 1.01 | S. cerevisiae deletion strains, locus YOR083W, strain WHI5 (second series), hits give low values 1.03 | S. cerevisiae deletion strains, locus YOR083W, strain WHI5, hits give low values 1.01 | S. cerevisiae deletion strains, locus YOR106W, strain vam3, hits give low values 1 | S. cerevisiae deletion strains, locus YOR136W, strain idh2, hits give low values 0.99 | S. cerevisiae deletion strains, locus YOR144C, strain elg1, hits give low values 0.995 | S. cerevisiae deletion strains, locus YOR184W, strain ser1, hits give low values 1.01 | S. cerevisiae deletion strains, locus YOR231W, strain MKK1, hits give low values 0.981 | S. cerevisiae deletion strains, locus YOR265W, strain rbl2, hits give low values 1 | S. cerevisiae deletion strains, locus YOR270C, strain vph1, hits give low values 0.997 | S. cerevisiae deletion strains, locus YOR290C, strain snf2, hits give low values 1.04 | S. cerevisiae deletion strains, locus YOR316C, strain cot1, hits give low values 1 | S. cerevisiae deletion strains, locus YPL051W, strain arl3, hits give low values 1.01 | S. cerevisiae deletion strains, locus YPL055C, strain LGE1, hits give low values 0.985 | S. cerevisiae deletion strains, locus YPL078C, strain atp4, hits give low values 1.01 | S. cerevisiae deletion strains, locus YPL106C, strain sse1, hits give low values 1 | S. cerevisiae deletion strains, locus YPL240C, strain hsp82, hits give low values 0.989 | S. cerevisiae deletion strains, locus YPL256C, strain CLN2, hits give low values 0.928 | S. cerevisiae deletion strains, locus YPR119W, strain clb2, hits give low values 1 | S. cerevisiae deletion strains, locus YPR141C, strain kar3, hits give low values 0.994 | S. cerevisiae deletion strains, locus YPR163C, strain tif3, hits give low values 1.01 | S. cerevisiae deletion strains, locus YPR167C, strain met16, hits give low values 0.999 | S. cerevisiae deletion strains, strain wtn01, hits give low values 1 | S. cerevisiae strains, strain wild type, hits give low values 1.01
